Measurements from the supplement of paper PMC6555819.

Key:
Experiment in all cases: PBM binding z-score (relative to random genomic background probes); higher = stronger binding; sequences stand for … in GC…GCGATTGACAGCGTAGAATGAAGG
[1] = tested on: PPARg:RXRa DBDmut IVT, anti-RXR (DBD mutation: RXRa K156A/R161A, NR concentration 270 nM, RXRa partner concentration 90 nM)
Outline: (§1)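 Ligand-free nuclear receptor dimers were applied to custom Agilent 4×180K protein-binding microarrays whose double-stranded probes carried direct-repeat seeds, single-nucleotide variants, half-site ablations and random human genomic background sequences in 34-nt variable regions. Incubation lasted 1 h. Binding z-scores were computed against the random background probes from regression-normalized fluorescence.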

[2] = tested on: PPARg:RXRa IVT, anti-PPARg (NR concentration 270 nM, RXRa partner concentration 90 nM)
Outline: as §1

[3] = tested on: PPARg DBDmut:RXRa IVT, anti-PPARg (DBD mutation: PPARg1 K132A/R137A, NR concentration 270 nM, RXRa partner concentration 90 nM)
Outline: as §1

[4] = tested on: PPARg DBDmut IVT, anti-PPARg (DBD mutation: PPARg1 K132A/R137A, NR concentration 270 nM)
Outline: as §1

[5] = tested on: PPARg homodimer (NR concentration 180 nM)
Outline: as §1

[6] = tested on: PXR:RXRa (NR concentration 270 nM, RXRa partner concentration 90 nM)
Outline: as §1

[7] = tested on: PXR homodimer (NR concentration 270 nM)
Outline: as §1

[8] = tested on: RARa:RXR (NR concentration 270 nM, RXRa partner concentration 90 nM)
Outline: as §1

[9] = tested on: RARa homodimer (NR concentration 270 nM)
Outline: as §1

[10] = tested on: RARb:RXRa (NR concentration 270 nM, RXRa partner concentration 90 nM)
Outline: as §1

[11] = tested on: RARb homodimer (NR concentration 270 nM)
Outline: as §1

[12] = tested on: RARg:RXRa (NR concentration 270 nM, RXRa partner concentration 90 nM)
Outline: as §1

[13] = tested on: RARg homodimer (NR concentration 270 nM)
Outline: as §1

[14] = tested on: RXRa DBDmut IVT, anti-RXR (DBD mutation: RXRa K156A/R161A, NR concentration 90 nM)
Outline: as §1

[15] = tested on: RXRa homodimer (NR concentration 180 nM)
Outline: as §1

[16] = tested on: THRa:RXRa (NR concentration 90 nM, RXRa partner concentration 90 nM)
Outline: as §1

[17] = tested on: THRa homodimer (NR concentration 90 nM)
Outline: as §1

[18] = tested on: VDR homodimer (NR concentration 270 nM)
Outline: as §1

Row | Sequence | PBM binding z-score [1] | PBM binding z-score [2] | PBM binding z-score [3] | PBM binding z-score [4] | PBM binding z-score [5] | PBM binding z-score [6] | PBM binding z-score [7] | PBM binding z-score [8] | PBM binding z-score [9] | PBM binding z-score [10] | PBM binding z-score [11] | PBM binding z-score [12] | PBM binding z-score [13] | PBM binding z-score [14] | PBM binding z-score [15] | PBM binding z-score [16] | PBM binding z-score [17] | PBM binding z-score [18]
1 | ATATGTATGTTAGCTGGGGTCATTCAGACTAGGC | 2.2 | 2.3 | 1.51 | 1.76 | 1.82 | 5.63 | 2.99 | 5.55 | 0.578 | 2.6 | 3.35 | 3.62 | 2.31 | 2.11 | 5.39 | 4.27 | 2.96 | 4.67
2 | ATCGAAAGTTCGACGAGGTGAGTATACACCGTTT | -0.191 | 0.687 | 0.332 | 1.16 | 0.996 | 1.42 | 2.24 | 1.03 | -0.0858 | 2.32 | 1.42 | 1.75 | 1.85 | 1.63 | 1.28 | 2.5 | 0.567 | 1.59
3 | TCTTGTAGATCAAGTAGGTTAAGAAAGCCTGAGT | 2.13 | 2.44 | 0.611 | 0.864 | 0.365 | 0.513 | 0.364 | 0.645 | 0.0237 | 0.154 | 0.305 | 0.0366 | -0.106 | 0.547 | 0.304 | 0.372 | -0.238 | 0.191
4 | ATCGAAAGGTCGTGAGGTGAGTATACAGAAAGGC | -0.0528 | 2.47 | 1.08 | 1.25 | 2.77 | 3.39 | 0.278 | 4.21 | 0.287 | 4.02 | 3.07 | 4.69 | 3.9 | 1.42 | 4.97 | 3.45 | 1.47 | 1.09
5 | GGAACGAGGGCATTCGAGTTGATATCATGGCGAT | 2.99 | 2.26 | -0.118 | -0.698 | 0.277 | 3.8 | 1.54 | 0.922 | -0.657 | 1.78 | 0.726 | 1.25 | 1.52 | 2.79 | 0.858 | 3.38 | -0.359 | 2.91
6 | CCGACTGGGGCATAAGGTTACCACAAGCCAGCCC | 2.87 | 3.09 | -1.04 | -1.03 | 0.364 | 0.223 | -0.315 | 1.25 | -0.43 | 1.73 | 1.92 | 1.8 | 1.2 | -0.196 | 1.32 | 2.04 | 1.37 | 0.195
7 | ACTAGCACGCCAAGGGTCACTCAAGATTAGTCCG | 0.189 | 1.26 | -0.247 | -0.0799 | 2.55 | 3.56 | 0.0958 | 4.5 | 1.53 | 3.58 | 3.93 | 3.88 | 3.91 | 1.02 | 3.73 | 2.86 | 0.515 | 1.49
8 | CCTGCTAGGTAAATGGTCAGCTAAAGCAGCTCGC | 1.07 | 0.489 | -1.23 | -1.53 | 0.311 | -0.268 | -0.537 | -0.118 | -0.6 | 0.261 | -0.0242 | -0.351 | -0.323 | -0.0563 | -0.478 | -0.113 | -0.416 | -0.618
